The target of assay [1] is Cellular tumor antigen p53 (Homo sapiens) (UniProt P04637). Put plainly: Primary qHTS for small molecule compounds that upregulate eGFP-tagged delta133p53alpha (in N-terminal) cells. (AID 2060322). Also: nearly all actives have a fitted effect of over 75% in size. Also: potency is read from the fitted curve at half-maximal effect.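 As to activation: cells pre-induced with doxycycline then dosed without doxycycline; series mostly up to about 56 µM; 0% = DMSO vehicle and 100% = reference activator.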 Conditions: NCI-H358 eGFP-delta133p53alpha fluorescence, 24 h; activation: stronger effect = higher value. Put shortly:
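NCI-H358 cells pre-induced 24 h with 10 ng/ml doxycycline for eGFP-delta133p53alpha, plated dox-free and exposed 24 h at 37C to titrated compounds. Fixed, Hoechst-stained; gated GFP peak intensity by laser scanning cytometry, normalized to DMSO (0%) and 57.5 uM 5-azacytidine (100%).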
On the technique in general: In qHTS, concentration-response curves come from the screen itself.

The target in assay [2] is Aldehyde dehydrogenase, mitochondrial (Homo sapiens) (UniProt P05091). Put plainly: qHTS for Inhibitors of the Aldehyde Dehydrogenase Family (ALDH2) Primary screen (AID 2061308).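 Also: plate controls were vehicle for no effect and reference inhibitor for full effect; nearly all actives have a fitted effect of over 55% in size.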
For assay [3], the target named is Retinaldehyde dehydrogenase 3 (Homo sapiens) (UniProt P47895). Description: qHTS for Inhibitors of the Aldehyde Dehydrogenase Family (ALDH1A3) Primary screen (AID 2061315).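 Also: plate controls were DMSO vehicle for no effect and reference inhibitor for full effect.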

For 26 compounds, activation and Potency results are on record in PubChem BioAssay (NCATS).

Records with an inconclusive call do not appear. A number with no mark means an inactive call. Activity calls are given as the source filed them. Calls follow the shape of the dose curve; as a rule, active = well fitted curve in the direction sought with a large enough effect; inconclusive = small, poorly fitted or top-dose-only effect, or another doubt; inactive = no such curve, though single readings can be large; an effect the other way counts as inactive or inconclusive.

Sequence of Cellular tumor antigen p53 (Homo sapiens) (P04637 whole entry, looked up): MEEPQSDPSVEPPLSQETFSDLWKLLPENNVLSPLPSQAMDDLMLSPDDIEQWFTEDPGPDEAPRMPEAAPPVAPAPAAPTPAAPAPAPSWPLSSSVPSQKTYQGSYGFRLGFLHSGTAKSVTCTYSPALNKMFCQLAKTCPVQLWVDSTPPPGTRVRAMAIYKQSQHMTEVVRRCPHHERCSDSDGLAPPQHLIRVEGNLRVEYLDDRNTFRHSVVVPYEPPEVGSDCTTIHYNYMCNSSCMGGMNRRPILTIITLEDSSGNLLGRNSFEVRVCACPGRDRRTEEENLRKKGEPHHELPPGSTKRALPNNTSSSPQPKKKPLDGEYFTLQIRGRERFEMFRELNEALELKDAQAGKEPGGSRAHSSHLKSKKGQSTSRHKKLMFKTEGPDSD

For the compound `N#CC1C(=O)Nc2scc(-c3ccc(-c4ccccc4O)cc3)c2C1=O` (stereo not drawn), the activation in assay [1] is 17%. Besides, the Potency result in assay [2] and in assay [3] was “inactive” each time.

In the case of `CCOP(=O)(Cc1ccc(C(=O)Nc2ccc(Br)cc2C#N)cc1)OCC`, the activation in assay [1] is 2.33%. The Potency result in assay [2] and in assay [3] was “inactive” throughout.

Regarding `COC(=O)C1=CO[C@@H](O[C@@H]2O[C@H](CO)[C@@H](O)[C@H](O)[C@H]2O)[C@@H]2[C@@H](C)[C@@H](O)C(O)[C@H]12` (stereo partly drawn), the activation in assay [1] was 14.5%. Also, the Potency entry in assay [2] and in assay [3] was “inactive” each time.

As to `C=C1C(=O)O[C@@H]2C[C@@]3(C)CCC[C@H](C)C3=C[C@H]12`, the Potency in assay [1] was 19 µM (active). Further, the Potency entry in assay [2] and in assay [3] was “inactive” in each case.

Take `Cc1ccc(F)cc1S(=O)(=O)N[C@@H]1CCN(Cc2ccc(OC(C)C)cc2)C1`: the activation in assay [1] was -2.39%. Also, the Potency entry in assay [2] and in assay [3] was “inactive” throughout.

Consider `CC(=O)OC[C@]12[C@H](OC(C)=O)C(=O)[C@@H]3[C@@H](O)[C@@]14O[C@@]3(C)COC(=O)c1cccnc1[C@@H](C)[C@H](C)C(=O)O[C@@H]([C@H](O)[C@@H]2OC(C)=O)[C@]4(C)O`, for which the activation in assay [1] is -8.04%. For the same compound, the Potency entry in assay [2] and in assay [3] was “inactive” each time.

`CC(C)/C=C1/NC(=O)C(C(C)C)n2c1nc1c(O)cccc1c2=O` (stereo not drawn): in assay [1], the activation is -14.5%. Further, the Potency result in assay [2] and in assay [3] was “inactive” in each case.

Consider `C=C(C)C1CC(O)C(C)C12CC(O)C1(C)OC1C2O` (stereo not drawn), for which the activation in assay [1] was 19.1%. For the same compound, the Potency result in assay [2] and in assay [3] was “inactive” throughout.

`C[C@@H]1O[C@@H](OC[C@H]2O[C@@H](OC(CCCCc3ccc(O)cc3)CCc3ccc(O)cc3)[C@H](O)[C@@H](O)[C@@H]2O)[C@H](O)[C@H](O)[C@H]1O` (stereo partly drawn): in assay [1], the activation is 6.11%. For the same compound, the Potency result in assay [2] and in assay [3] was “inactive” throughout.

Take `NC(=O)C(O[C@@H]1O[C@H](CO[C@@H]2O[C@H](CO)[C@@H](O)[C@H](O)[C@H]2O)[C@@H](O)[C@H](O)[C@H]1O)c1ccccc1` (stereo partly drawn): the activation in assay [1] was -6.11%. In addition, the Potency result in assay [2] and in assay [3] was “inactive” in each case.

For the compound `C/C=C(\C)C(=O)OC[C@H]1O[C@@H](O[C@H]2[C@@H](O[C@H]3O[C@H](COC(=O)/C(C)=C/C)[C@@H](O)[C@H](O)[C@H]3O[C@@H]3O[C@H](CO)[C@@H](O)[C@H](OC(=O)/C(C)=C/C)[C@H]3O)O[C@H](COC(=O)/C(C)=C/C)[C@@H](O)[C@@H]2O)[C@H](O)[C@@H](O)[C@@H]1O`, in assay [1], the activation was -25.2%. In addition, the Potency result in assay [2] and in assay [3] was “inactive” throughout.

As for `C=C[C@]1(C)C[C@H](O)[C@@H]2[C@H](OC(=O)[C@@H]2C)C1/C(C)=C/O[C@@H]1O[C@H](CO)[C@@H](O)[C@H](O)[C@H]1O` (stereo partly drawn), the activation in assay [1] was -27.7%. For the same compound, the Potency entry in assay [2] and in assay [3] was “inactive” each time.

Consider `CC(C)c1ccc(CO)cc1O[C@@H]1O[C@H](CO)[C@@H](O)[C@H](O)[C@H]1O`, for which the activation in assay [1] was -11.5%. The Potency result in assay [2] and in assay [3] was “inactive” in each case.

In the case of `CC(C)C1C(OC(=O)/C=C/c2ccccc2)CC2(C)OC2CCC2(C)OC2C1O` (stereo not drawn), the activation in assay [1] was -0.763%. Moreover, the Potency entry in assay [2] and in assay [3] was “inactive” throughout.

Consider `C=C(C)C(=O)OC1CC2(C)OC(=CC2=O)C(=C)CC2OC(=O)C(=C)C12` (stereo not drawn), for which the Potency in assay [1] was 4.67 µM (active). For the same compound, the Potency entry in assay [2] and in assay [3] was “inactive” each time.

`Cc1ccc(N2CCN(S(=O)(=O)N3CCCCC3)CC2)c(C)c1`: in assay [1], the activation is 17.9%. The Potency entry in assay [2] and in assay [3] was “inactive” in each case.

As for `CC1OC(OC2C(OC3C(O[C@H]4CC[C@@]5(C)C(CC[C@]6(C)C5C(=O)CC5=C7CC(C)(C)CC(O)[C@]7(C)CC[C@]56C)C4(C)C)OC(C(=O)O)C(O)C3O)OCC(O)C2O)C(O)C(O)C1O` (stereo partly drawn), in assay [1], the activation is -11.5%. Moreover, the Potency result in assay [2] and in assay [3] was “inactive” each time.

As for `C[C@@H]1CCO[C@H]2Cn3cc(C(=O)NCc4ccc(F)cc4F)c(=O)c(O)c3C(=O)N12`, the activation in assay [1] was 32.3%. For the same compound, the Potency result in assay [2] and in assay [3] was “inactive” each time.

On to `COC(=O)C1=COC(O[C@@H]2O[C@H](COC(=O)/C=C/c3ccc(O)cc3)[C@@H](O)[C@H](O)[C@H]2O)C2C(CO)=CCC12` (stereo partly drawn), for which the activation in assay [1] is -23.7%. Besides, the Potency entry in assay [2] and in assay [3] was “inactive” each time.

With `C/C1=C\CC[C@]2(C)O[C@@H]2[C@H](O)[C@H](C(C)C)[C@H](OC(=O)/C=C/c2ccccc2)C1`, the activation in assay [1] was 6.25%. In addition, the Potency result in assay [2] and in assay [3] was “inactive” throughout.

With `CC(C)c1ccc2c(c1)[C@H](O)CC1[C@@](C)(C(=O)O)CCC[C@]21C` (stereo partly drawn), the activation in assay [1] was -4.46%. The Potency result in assay [2] and in assay [3] was “inactive” each time.

`CCC(C)/C=C(C)/C=C/C1=CC2=C(Cl)C(=O)C(C)(OC(C)=O)C(=O)C2=CN1C1CCCCN(C(CCC(N)=O)C(=O)O)C1=O` (stereo not drawn): the activation in assay [1] was 2.68%. Also, the Potency entry in assay [2] and in assay [3] was “inactive” each time.

`CC(=O)O[C@@H]1C[C@@]23C[C@@]24CC[C@H](OC2OC[C@@H](O)[C@H](O)[C@H]2O)C(C)(C)[C@@H]4CC[C@H]3[C@]2(C)CC3OC4(C[C@@H](C)C3[C@@]12C)OCC1(C)OC14` (stereo partly drawn): the activation in assay [1] is 13.4%. Moreover, the Potency result in assay [2] and in assay [3] was “inactive” each time.

In the case of `Cn1ccnc1CCOC(c1cc2nccc(C(=O)O)c2[nH]1)c1ccccc1Cl` (stereo not drawn), the activation in assay [1] is -5%. In addition, the Potency entry in assay [2] and in assay [3] was “inactive” in each case.

Turning to `CC1(C(=O)O)CCCC2(C)C1CCC13CC(CCC21)C1(CO)OC31` (stereo not drawn), the activation in assay [1] is -9.16%. Also, the Potency entry in assay [2] and in assay [3] was “inactive” throughout.

For `C[C@@H]1O[C@@H](O[C@@H]2[C@@H](O)[C@@H](O)[C@H](O[C@@H]3[C@@H](O)[C@@H](O[C@]4(CO)O[C@H](CO)[C@@H](O)[C@@H]4OC(=O)/C=C/c4ccc(O)cc4)O[C@H](CO)[C@H]3OC(=O)/C=C/c3ccc(O)cc3)O[C@H]2C)[C@H](O)[C@H](O)[C@H]1O`, the activation in assay [1] was 3.82%. Besides, the Potency result in assay [2] and in assay [3] was “inactive” throughout.
